Test results from PubChem BioAssay AID602144 (Vanderbilt Specialized Chemistry Center, 2011).
Values without a mark were called inactive. The source made the active and inactive calls. No stated cut-off is given here; in the data, active means remaining activity below about 50%; inactive means the rest.

Target: Phospholipase D1 (Homo sapiens) (UniProt Q13393)
Experiment: cellular phospholipase D1 activity inhibition – Calu-1 cells, single concentration (AID 602144);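 further: tested at 200 nM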
Details: cellular PLD1 activity, hits give low values

Sequence of Phospholipase D1 (Homo sapiens) (Q13393 whole entry, looked up): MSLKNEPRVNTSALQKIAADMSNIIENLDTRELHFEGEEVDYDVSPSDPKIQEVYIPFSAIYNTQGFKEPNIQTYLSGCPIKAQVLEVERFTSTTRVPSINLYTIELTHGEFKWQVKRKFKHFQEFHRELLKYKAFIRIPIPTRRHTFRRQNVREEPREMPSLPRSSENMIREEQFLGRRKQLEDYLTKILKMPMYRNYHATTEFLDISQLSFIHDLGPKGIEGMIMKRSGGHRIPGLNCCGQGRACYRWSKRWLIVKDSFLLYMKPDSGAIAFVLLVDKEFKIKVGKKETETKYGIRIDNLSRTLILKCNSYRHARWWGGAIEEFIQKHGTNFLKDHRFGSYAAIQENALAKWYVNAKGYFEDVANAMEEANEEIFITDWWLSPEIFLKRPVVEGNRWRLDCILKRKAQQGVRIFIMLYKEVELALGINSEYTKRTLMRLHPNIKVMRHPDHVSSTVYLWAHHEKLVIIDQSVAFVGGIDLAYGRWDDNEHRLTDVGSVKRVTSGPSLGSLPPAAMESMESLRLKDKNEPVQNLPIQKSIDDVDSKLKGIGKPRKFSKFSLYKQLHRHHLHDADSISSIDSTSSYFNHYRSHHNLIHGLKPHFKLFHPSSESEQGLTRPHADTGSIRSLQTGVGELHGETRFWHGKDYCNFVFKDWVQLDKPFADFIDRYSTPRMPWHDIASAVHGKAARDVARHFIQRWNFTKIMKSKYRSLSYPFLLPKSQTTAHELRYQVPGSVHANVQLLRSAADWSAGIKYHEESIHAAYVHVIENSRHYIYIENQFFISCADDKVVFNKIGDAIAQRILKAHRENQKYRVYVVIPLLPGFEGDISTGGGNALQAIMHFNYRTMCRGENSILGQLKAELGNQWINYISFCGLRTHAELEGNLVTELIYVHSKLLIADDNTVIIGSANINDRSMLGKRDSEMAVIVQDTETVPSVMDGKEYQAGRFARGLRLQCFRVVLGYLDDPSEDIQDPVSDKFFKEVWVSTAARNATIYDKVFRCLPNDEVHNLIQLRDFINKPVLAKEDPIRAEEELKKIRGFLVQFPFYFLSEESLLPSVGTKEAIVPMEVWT
Sequence of Phospholipase D1 (Homo sapiens) (Q13393 whole entry, looked up): as above

In order of rising remaining activity:
1. O=C(c1ccc(Cl)cc1)N(CCN1CCC(n2c(=O)[nH]c3ccccc32)CC1)C(=O)c1ccc(Cl)cc1  63.9%
2. C[C@@H](CN1CCC(n2c(=O)[nH]c3cc(-c4ccc(C(F)(F)F)cc4)ccc32)CC1)NC(=O)[C@H]1C[C@@H]1c1ccccc1  63.9%
3. C[C@@H](CN1CCC(n2nnc3cc(C(F)(F)F)ccc32)CC1)NC(=O)c1ccc2ccccc2c1  65.2%
4. Cc1cccc(NC(=O)NCCN2CCC(n3c(=O)[nH]c4ccccc43)CC2)c1  67.6%
5. O=C(NCCN1CCC(C(=O)NCCCN2CCOCC2)CC1)c1ccc2ccccc2c1  68.3%
6. Nc1ccc(C(=O)NCCN2CCC(n3c(=O)[nH]c4ccccc43)CC2)c(F)c1  68.5%
7. O=C(CCc1ccccc1)NCCN1CCC(n2c(=O)[nH]c3ccccc32)CC1  76.1%
8. O=C(NCCN1CCC(n2c(=O)[nH]c3ccccc32)CC1)c1cc2ccc3ccccc3c2c2ccccc12  76.6%
9. CC(C)[C@@H](CN1CCC(n2c(=O)[nH]c3ccccc32)CC1)NC(=O)[C@@H]1C[C@H]1c1ccccc1  82.9%
10. O=C(C1C[C@@H]1c1ccccc1)N1CCC(n2c(=O)[nH]c3cc(Cl)ccc32)CC1 (stereo partly specified)  89.8%
11. O=c1[nH]c2ccccc2n1C1CCN(CCNS(=O)(=O)c2ccccc2C(F)(F)F)CC1  94.8%
12. C[C@@H](CN1CCC2(CNCc3ccccc32)C1)NC(=O)c1ccc2ccccc2c1 (stereo partly specified)  95.4%
13. COc1cccc(N2CCN(CCNC(=O)c3ccc(F)cc3)CC2)c1  110%
14. O=C(N[C@@H](Cc1ccccc1)CN1CCC(n2c(=O)[nH]c3ccccc32)CC1)c1cnc2ccccc2c1  116%
15. C[C@@H](CN1CCC2(CC1)CN(S(C)(=O)=O)c1ccccc12)NC(=O)c1ccc2ccccc2c1  119%
16. CN1CCC2(CCN(CCNC(=O)c3ccc4ccccc4c3)CC2)C1=O  120%
17. O=c1[nH]c2ccccc2n1C1CCN(CCNS(=O)(=O)c2cccc3cccnc23)CC1  121%
18. CCCCS(=O)(=O)NCCN1CCC(n2c(=O)[nH]c3ccccc32)CC1  124%
19. O=C(NCCN1CCC2(CC1)CNc1ccccc12)c1cnc2ccccc2c1  126%
20. O=C(NCCN1CCC(n2c(=O)[nH]c3ccccc32)CC1)Nc1cccc(OC(F)(F)F)c1  131%
21. Cc1cc(C)c(S(=O)(=O)NCCN2CCC(n3c(=O)[nH]c4ccccc43)CC2)c(C)c1  133%
22. CS(=O)(=O)N1CC2(CCN(CCNC(=O)c3ccc4ccccc4c3)CC2)c2ccccc21  136%
23. O=C(NCCN1CCN(c2ccncc2)CC1)c1ccc2ccccc2c1  139%
24. O=c1[nH]c2ccccc2n1C1CCN(CCNC(=S)Nc2ccccn2)CC1  148%
25. O=C(NCCN1CCN(c2ccccn2)CC1)c1ccc(C(F)(F)F)cc1  152%
26. O=c1[nH]c2ccccc2n1C1CCN(CCNC(=S)Nc2ccc(Cl)c(Cl)c2)CC1  170%
27. Cc1ccccc1NC(=S)NCCN1CCC(n2c(=O)[nH]c3ccccc32)CC1  173%

With COc1cccc(C(=O)NCCN2CCC(n3c(=O)[nH]c4ccccc43)CC2)n1 the remaining activity was 39.7% (active).
For O=C(NCCN1CCC(n2c(=O)[nH]c3ccc(F)cc32)CC1)c1ccc(Cl)c(Cl)c1, the remaining activity was 0% (active).
O=C(NCCN1CCC(n2c(=O)[nH]c3ccc(F)cc32)CC1)c1cccc2c1C(=O)c1ccccc1-2 was tested, and the remaining activity was 0% (active).
For O=C(NCCN1CCC(n2c(=O)[nH]c3ccccc32)CC1)c1cc([N+](=O)[O-])cc([N+](=O)[O-])c1, the remaining activity was 50% (active).
C[C@@H](CN1CCC(n2c(=O)[nH]c3ccccc32)CC1)NC(=O)c1ccc[nH]1 was tested, and the remaining activity was 48.2% (active).
With C[C@@H](CN1CCC(n2c(=O)[nH]c3cc(I)ccc32)CC1)NC(=O)C1CC1c1ccccc1 (stereo partly specified) the remaining activity was 19.9% (active).
For O=C(NCCN1CCC(n2c(=O)[nH]c3ccccc32)CC1)c1cccc(Cl)n1, the remaining activity was 37.8% (active).
In the case of C[C@@H](CN1CCC(n2c(=O)[nH]c3cc(F)ccc32)CC1)NC(=O)c1ccc(F)c(F)c1, the remaining activity is reported as 19.7% (active).
For O=C(NCCN1CCC(n2c(=O)[nH]c3ccccc32)CC1)c1cscn1, the remaining activity was 16.7% (active).
